# In PubChem BioAssay (Tox21):
# Records with an inconclusive call do not appear. Where a call stands in place of a potency, no number is given. Active and inactive are the calls of the source. Unless noted, the call rests on the fitted dose curve; in most records, active means well fitted cell-killing curve with a large enough effect in the repeat runs; inconclusive means weak or mixed curves, or effect the other way; inactive means no such curve, though single readings can be large or run the other way.
# Test: qHTS assay to identify small molecule antagonists of the vitamin D receptor (VDR) signaling pathway - cell viability counter screen (AID 743225); further: nearly all actives have a fitted effect of over 50% in size
# Conditions: VDR-bla HEK293T viability, CellTiter-Glo luminescence, 16 h; series mostly up to 61 µM
# In short: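 Luminescent cell viability (CellTiter-Glo) in VDR-bla HEK 293T cells after 16 h compound exposure at 37C in the presence of 3 nM final 1-alpha,25-dihydroxy vitamin D3.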
row,SMILES,Potency
1,Cc1cc(S(=O)(=O)O)ccc1N=Nc1c(O)ccc2ccccc12,inactive
2,CCCc1c(OCCCOc2ccc(OCC(=O)O)cc2)ccc(C(C)=O)c1O,inactive
3,COC(=O)Nc1nc2ccc(C(=O)c3cccs3)cc2[nH]1,inactive
4,C1COCO1,inactive
5,Cc1ccc(Nc2nccc(N(C)c3ccc4c(C)n(C)nc4c3)n2)cc1S(N)(=O)=O,inactive
6,O=C(N/N=C/c1ccc([N+](=O)[O-])o1)c1ccc(O)cc1,inactive
7,CC(C)CCCCCCOC(=O)CCCCC(=O)OCCCCCCC(C)C,inactive
8,CCNC(=O)N1CCN(CCCC(c2ccc(F)cc2)c2ccc(F)cc2)CC1,inactive
9,C[C@]12CCC(=O)C=C1C=C[C@@H]1[C@@H]2CC[C@@]2(C)[C@H]1CC[C@@]21CCC(=O)O1,inactive
10,CCc1cccc(N(C)C(N)=Nc2cccc3ccccc23)c1,inactive
11,CCCCC(=O)O[C@]1(C(=O)CO)CC[C@H]2[C@@H]3CCC4=CC(=O)CC[C@]4(C)[C@H]3[C@@H](O)C[C@@]21C,inactive
12,CCC1(C)CC(=O)NC1=O (stereo unspecified),inactive
13,CCCCCC=CCC=CCCCCCCCC(=O)OCC,inactive
14,CC(=O)[C@H]1CC[C@H]2[C@@H]3C=CC4=CC(=O)CC[C@@]4(C)[C@@H]3CC[C@]12C,inactive
15,O=C1NCCN1,inactive
16,C=CCOC(=O)/C=C\C(=O)OCC=C,inactive

row,SMILES,Potency
1,CCC(C(=O)OCCN(CC)CC)c1ccccc1 (stereo unspecified),inactive
2,CN(C(=O)C(Cl)Cl)c1ccc(OC(=O)c2ccco2)cc1,inactive
3,C[N+](C)(C)CCOC(N)=O,inactive
4,CO/N=C1\CN(c2nc3c(cc2F)c(=O)c(C(=O)O)cn3C2CC2)CC1CN (stereo unspecified),inactive
5,CN1C(=O)CC(C)(c2ccccc2)C1=O (stereo unspecified),inactive
6,NC(=O)Cn1c(=O)cc(CCN2CCN(c3nccc4sccc34)CC2)c2ccc(F)cc21,inactive
7,CC(=O)[C@H]1CC[C@H]2[C@@H]3C[C@H](C)C4=CC(=O)CC[C@]4(C)[C@H]3[C@@H](O)C[C@]12C,inactive
8,COc1cc2c(cc1OC)-c1cc(=Nc3c(C)cc(C)cc3C)n(C)c(=O)n1CC2,inactive
9,Cc1occc1C(=O)Nc1ccc(C(=O)N2CCC(F)(F)/C(=C\C(=O)N3CCC(N4CCCCC4)CC3)c3ccccc32)cc1,inactive
10,CCCCCCCCCCOS(=O)(=O)O,inactive
11,CC(CCc1ccc2c(c1)OCO2)NN (stereo unspecified),inactive
12,CCOC(=O)OCC,inactive
13,Cc1cnc(C)c(C)n1,inactive
14,COc1ccc([C@@H]2Sc3ccccc3NC(=O)[C@@H]2O)cc1,inactive
15,CC(C)C(=O)O,inactive

# Test: qHTS assay to identify small molecule agonists of the NFkB signaling pathway (AID 1159509; active means well fitted curve in the direction sought with a large enough effect in the signal ratio in the repeat runs, not every such curve was filed as active; the % refers to the signal ratio)
# Conditions: NFkB-bla ME-180 cells, beta-lactamase FRET ratio, 5 h; series mostly up to 61 µM
# In short: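 NFkB-bla ME-180 cells with a beta-lactamase reporter under an NF-kB response element were plated overnight, treated with compounds in DMSO for 5 hr at 37 C, then loaded with FRET substrate for 1.5 hr at room temperature.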
row,SMILES,outcome
1,Cc1cc(S(=O)(=O)O)ccc1N=Nc1c(O)ccc2ccccc12,inactive
2,CCCc1c(OCCCOc2ccc(OCC(=O)O)cc2)ccc(C(C)=O)c1O,inactive
3,COC(=O)Nc1nc2ccc(C(=O)c3cccs3)cc2[nH]1,inactive
4,CCc1c2c(nc3ccc(OC(=O)N4CCC(N5CCCCC5)CC4)cc13)-c1cc3c(c(=O)n1C2)COC(=O)[C@]3(O)CC,inactive
5,C1COCO1,inactive
6,CN(C)CCOC1=Cc2ccccc2Sc2ccc(Cl)cc21,inactive
7,CCOC(=O)CC(=O)C(=O)OCC,inactive
8,Cc1ccc(Nc2nccc(N(C)c3ccc4c(C)n(C)nc4c3)n2)cc1S(N)(=O)=O,inactive
9,O=C(N[C@@H](c1ccccc1)[C@@H]1CCCCN1)c1cccc(C(F)(F)F)c1Cl,inactive
10,O=C(N/N=C/c1ccc([N+](=O)[O-])o1)c1ccc(O)cc1,inactive
11,CC(C)CCCCCCOC(=O)CCCCC(=O)OCCCCCCC(C)C,inactive
12,CCNC(=O)N1CCN(CCCC(c2ccc(F)cc2)c2ccc(F)cc2)CC1,inactive
13,C[C@]12CCC(=O)C=C1C=C[C@@H]1[C@@H]2CC[C@@]2(C)[C@H]1CC[C@@]21CCC(=O)O1,inactive
14,CCc1cccc(N(C)C(N)=Nc2cccc3ccccc23)c1,inactive
15,CCCCC(=O)O[C@]1(C(=O)CO)CC[C@H]2[C@@H]3CCC4=CC(=O)CC[C@]4(C)[C@H]3[C@@H](O)C[C@@]21C,inactive
16,CCC1(C)CC(=O)NC1=O (stereo unspecified),inactive
17,CCCCCC=CCC=CCCCCCCCC(=O)OCC,inactive
18,CC(=O)[C@H]1CC[C@H]2[C@@H]3C=CC4=CC(=O)CC[C@@]4(C)[C@@H]3CC[C@]12C,inactive
19,O=C1NCCN1,inactive
20,C=CCNc1nc(NCC=C)nc(N2CCN(C(c3ccc(F)cc3)c3ccc(F)cc3)CC2)n1,inactive

row,SMILES,outcome
1,COC(=O)CC(=O)C(C)(C)C,inactive
2,C=CCOC(=O)/C=C\C(=O)OCC=C,inactive
3,CCC(C(=O)OCCN(CC)CC)c1ccccc1 (stereo unspecified),inactive
4,CN(C(=O)C(Cl)Cl)c1ccc(OC(=O)c2ccco2)cc1,inactive
5,CCOC(=O)c1ccccc1C,inactive
6,C[N+](C)(C)CCOC(N)=O,inactive
7,CO/N=C1\CN(c2nc3c(cc2F)c(=O)c(C(=O)O)cn3C2CC2)CC1CN (stereo unspecified),inactive
8,CN1C(=O)CC(C)(c2ccccc2)C1=O (stereo unspecified),inactive
9,NC(=O)Cn1c(=O)cc(CCN2CCN(c3nccc4sccc34)CC2)c2ccc(F)cc21,inactive
10,CC(=O)[C@H]1CC[C@H]2[C@@H]3C[C@H](C)C4=CC(=O)CC[C@]4(C)[C@H]3[C@@H](O)C[C@]12C,inactive
11,COc1cc2c(cc1OC)-c1cc(=Nc3c(C)cc(C)cc3C)n(C)c(=O)n1CC2,inactive
12,O=C(CCC1CCN(Cc2ccccc2)CC1)c1ccc2c(c1)NCCCC2,inactive
13,Cc1occc1C(=O)Nc1ccc(C(=O)N2CCC(F)(F)/C(=C\C(=O)N3CCC(N4CCCCC4)CC3)c3ccccc32)cc1,inactive
14,CCCCCCCCCCOS(=O)(=O)O,inactive
15,CC(CCc1ccc2c(c1)OCO2)NN (stereo unspecified),inactive
16,CCOC(=O)OCC,inactive
17,Cc1cnc(C)c(C)n1,inactive
18,COc1ccc([C@@H]2Sc3ccccc3NC(=O)[C@@H]2O)cc1,inactive
19,CC(C)C(=O)O,inactive
20,CCOC(=O)/C=C/C(=O)O,inactive
